TDP1 cell CPT – qHTS for Inhibitors of human tyrosyl-DNA phosphodiesterase 1 (TDP1): qHTS in cells in presence of CPT; chicken DT40 Tdp1-/-;hTDP1 cells + 20 nM CPT, ATP luminescence, 48 h; Potency, µM (doses to about 46.2 µM), hits mostly inhibitors; 12% of 420,000 active; note: nearly all actives have a fitted effect of over 55% in size
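Chicken DT40 Tdp1-/- cells stably complemented with human TDP1 were seeded at 400 cells/well in medium containing 20 nM camptothecin, exposed to pin-transferred compounds, and grown at 37 °C for at least 48 hr. Viability was read as ATP luminescence.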
DT40 TDP1 no CPT – qHTS for Inhibitors of human tyrosyl-DNA phosphodiesterase 1 (TDP1): qHTS in cells in absence of CPT | DT40 Tdp1-/- hTDP1 cells, no CPT, ATP luminescence, 48 h | Potency, µM (top dose mostly 46.2 µM), actives largely listed as inhibitors | 15% of 420,000 active; note: nearly all actives have a fitted effect of over 55% in size
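Camptothecin absent (DMSO only). Human TDP1-complemented DT40 knockout cells, 400 cells/well, 37 °C for minimum 48 hr; ATP measured via CellTiter-Glo, 30 min dark incubation, luminescence.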
VP16 counter – VP16 counterscreen qHTS for inhibitors of ROR gamma transcriptional activity; Drosophila S2 Gal4-VP16 UAS-luciferase, luminescence, 20 h; Potency, µM (highest dose often 53.6 µM), most hits filed as inhibitors; 3.5% of 310,000 active; AID 2546, 2010;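 note: Gal4-VP16 expression switched on by copper sulfate through the metallothionein promoter; nearly all actives have a fitted effect of over 50% in size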
TDP1 block – qHTS Assay for Inhibitors of Tyrosyl-DNA Phosphodiesterase (TDP1). Potency, µM (top dose mostly 130 µM), hits mostly inhibitors. 0.28% of 350,000 active. AID 485290, 2010. recombinant TDP1, AlphaScreen DNA substrate cleavage. Tyrosyl-DNA phosphodiesterase 1 (Homo sapiens), Q9NUW8; note: nearly all actives have a fitted effect of over 40% in size
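Compounds were preincubated with Tdp1 (1 nM final) for 15 min at room temperature before substrate (15 nM final) started a 5 min reaction; beads (10 ug/ml final) were then added for 10 min before AlphaScreen detection.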
RORg inh – qHTS for inhibitors of ROR gamma transcriptional activity | Nuclear receptor ROR-gamma (Mus musculus), P51450 | Drosophila S2 Gal4-RORgamma UAS-luciferase reporter, 20 h | Potency, µM (doses to about 53.6 µM), actives largely listed as inhibitors | 5.4% of 310,000 active | AID 2551, 2010; note: nearly all actives have a fitted effect of over 60% in size
Target sequence (P51450 whole entry, looked up, the tested form may be a part): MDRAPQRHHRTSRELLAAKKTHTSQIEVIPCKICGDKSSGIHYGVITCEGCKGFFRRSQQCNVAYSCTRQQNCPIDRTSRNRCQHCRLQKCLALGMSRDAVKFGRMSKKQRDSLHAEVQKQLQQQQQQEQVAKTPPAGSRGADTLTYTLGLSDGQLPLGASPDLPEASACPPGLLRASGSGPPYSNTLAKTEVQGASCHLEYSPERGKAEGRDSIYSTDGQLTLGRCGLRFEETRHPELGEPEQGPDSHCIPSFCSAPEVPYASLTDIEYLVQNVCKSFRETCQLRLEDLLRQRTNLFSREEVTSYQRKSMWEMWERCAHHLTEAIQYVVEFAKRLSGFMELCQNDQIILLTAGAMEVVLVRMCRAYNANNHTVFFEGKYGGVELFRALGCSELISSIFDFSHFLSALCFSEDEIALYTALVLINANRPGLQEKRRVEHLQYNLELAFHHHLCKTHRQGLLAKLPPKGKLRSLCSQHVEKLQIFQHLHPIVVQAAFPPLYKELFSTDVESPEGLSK
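Schneider cells (Drosophila), stable Gal4 DBD–ROR gamma + UAS-luc; 1 hr cmpd preincubation; Cu2+ induction 700 uM final; 20 hr ambient; luminescence.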
Numbers stand for hits; ! = a repeat was not active; [ ] = another dose, or the depositor's remark. Hits are enriched below; roughly 19% of the tested compounds scored in any of these assays. Calls come from the whole dose curve; as a rule, active = well fitted curve in the direction sought with a large enough effect; inconclusive = small, poorly fitted or top-dose-only effect, or another doubt; inactive = no such curve, though single readings can be large; an effect the other way counts as inactive or inconclusive.

COC(=O)C1CN(C(=O)C(C)Oc2ccc(C)c(C)c2)c2ccccc2O1 (centres undefined) was read as TDP1 cell CPT inactive, DT40 TDP1 no CPT inactive, VP16 counter inactive and RORg inh inactive.
For COc1ccc(-c2nc(CSc3nc4ncccc4[nH]3)c(C)o2)cc1OC the results were TDP1 cell CPT inconclusive, DT40 TDP1 no CPT 20.6µM and TDP1 block inactive.
`CCOc1ccccc1NC(=O)CCn1cccc1` gave TDP1 cell CPT inactive, DT40 TDP1 no CPT inactive, VP16 counter inactive, TDP1 block inactive and RORg inh inactive.
For O=S(=O)(NCc1ccccn1)c1cc(Cl)ccc1Cl the results were TDP1 cell CPT inactive, DT40 TDP1 no CPT inactive, VP16 counter 10µM, TDP1 block inactive and RORg inh 8.9µM.
Screening CCc1nnc(NC(=O)CN2CCN(c3ccccc3F)CC2)s1 returned TDP1 cell CPT inactive, DT40 TDP1 no CPT inactive, VP16 counter inactive, TDP1 block inactive and RORg inh inactive.
`COc1ccccc1CNC(=O)c1cn(C)c(=O)c2cc(OC)c(OC)cc12` gave TDP1 cell CPT 18.4µM, DT40 TDP1 no CPT 20.6µM, VP16 counter inactive, TDP1 block inactive and RORg inh inactive.
Cc1ccccc1CC1(CO)CCCN(C(=O)c2ccc3ncccc3c2)C1 (centres undefined) was read as TDP1 cell CPT 6.5µM, DT40 TDP1 no CPT 15µM, VP16 counter inactive, TDP1 block inactive and RORg inh inactive.
For S=C(NCCc1ccccc1)NC1CCCCCC1 the results were TDP1 cell CPT 18.4µM, DT40 TDP1 no CPT inconclusive, VP16 counter inactive[0.365 µM], TDP1 block inactive and RORg inh 2.82µM.
For O=C(Nc1ncc2c(n1)-c1ccccc1OC2)c1ccc(F)cc1 the results were TDP1 cell CPT inactive, DT40 TDP1 no CPT inactive, VP16 counter inactive, TDP1 block inactive and RORg inh inactive.
For NC(=O)[C@@H]1C[C@]2(NC(=O)NC2=O)c2cc(F)ccc2O1 the results were TDP1 cell CPT inactive and DT40 TDP1 no CPT inactive.
COc1ccc(-n2c(CN3CCN(c4ccccn4)CC3)nc3ccc([N+](=O)[O-])cc3c2=O)c(OC)c1 was read as TDP1 cell CPT inconclusive, DT40 TDP1 no CPT 21µM, VP16 counter inactive, TDP1 block inactive and RORg inh inactive.
For Cc1cccc(OCCN2C(=O)c3ccccc3C2=O)c1 the results were TDP1 cell CPT inactive, DT40 TDP1 no CPT inactive, VP16 counter inconclusive and RORg inh inactive.
CC(C)=CCC/C(C)=C/CNC(=O)C[C@H]1C[C@H](C(=O)N2CCOCC2)[C@@]2(C)c3[nH]c4cc(-c5ccco5)ccc4c3CCN2C1=O was read as TDP1 cell CPT 21µM, DT40 TDP1 no CPT 13µM and TDP1 block inactive.
Screening CC(C)C(NC(=O)/C(=C/c1ccco1)NC(=O)c1ccc(Br)o1)C(=O)O (centres undefined) returned TDP1 cell CPT inactive, DT40 TDP1 no CPT inactive, VP16 counter inactive and RORg inh inactive.
For COc1ccc(CN2C(=S)NC(C)(C)CC2(C)O)cc1 (centres undefined) the results were TDP1 cell CPT inactive, DT40 TDP1 no CPT inactive, VP16 counter inconclusive, TDP1 block inactive and RORg inh 13µM.
Screening CCN(CC)c1ccc(NC(=O)CN2C(=O)c3cccnc3Sc3ccccc32)c(C)c1 returned TDP1 cell CPT 16µM, DT40 TDP1 no CPT 13µM and TDP1 block inactive.
`O=C1CS/C(=N/N=C/c2cccs2)N1Cc1ccc(F)cc1` gave TDP1 cell CPT 18µM, DT40 TDP1 no CPT inconclusive, VP16 counter inactive, TDP1 block inactive and RORg inh inactive.
`O=C1N=C(N2CCN(c3ccccc3)CC2)S/C1=C\c1ccco1` gave TDP1 cell CPT inactive, DT40 TDP1 no CPT inactive, VP16 counter inactive, TDP1 block inactive and RORg inh inactive.
`COCC(=O)Nc1nc(-c2ccc([N+](=O)[O-])cc2)cs1` gave TDP1 cell CPT inactive, DT40 TDP1 no CPT inconclusive, VP16 counter inactive, TDP1 block inactive and RORg inh inactive.
`O=C(COc1ccc(Cl)cc1)Nc1ccccc1Cl` gave TDP1 cell CPT inactive, DT40 TDP1 no CPT inactive, VP16 counter inactive and RORg inh inactive.
Screening O=C1/C(=C/c2ccc(F)cc2)CCC1C1CCCC1 (centres undefined) returned TDP1 cell CPT inactive, DT40 TDP1 no CPT inactive, VP16 counter inconclusive, TDP1 block inactive and RORg inh inactive.
Screening C[C@@]12C(=O)N(c3ccc(C(F)(F)F)cc3)C(=O)N1[C@@H]1c3ccccc3OC[C@@H]1[C@H]2c1ccccc1 returned TDP1 cell CPT 7.3µM, DT40 TDP1 no CPT 10µM, VP16 counter inactive and RORg inh inconclusive.
For Cc1cccc(Cn2cnc3c(oc4ccccc43)c2=O)c1 the results were TDP1 cell CPT inconclusive, DT40 TDP1 no CPT inactive and TDP1 block inactive.
Screening Cc1cc(C)cc(NC(=O)CSc2ccc(-c3cccs3)nn2)c1 returned TDP1 cell CPT inconclusive, DT40 TDP1 no CPT 20.6µM!, VP16 counter inconclusive, TDP1 block inactive and RORg inh inactive.
Screening C=CCn1c(Sc2nnc(C)s2)nc2c1c(=O)[nH]c(=O)n2C returned TDP1 cell CPT inactive, DT40 TDP1 no CPT inactive, VP16 counter inactive, TDP1 block inactive and RORg inh inactive.
`C[C@@H](CSc1ccccc1)CN1CC[C@H](C(C)(C)C)CCC1=O` gave TDP1 cell CPT inconclusive, DT40 TDP1 no CPT 18µM, VP16 counter inactive and RORg inh inactive.
Screening CCC(=O)Nc1ccc2oc(-c3cccnc3)nc2c1 returned TDP1 cell CPT inactive, DT40 TDP1 no CPT inactive, VP16 counter inactive, TDP1 block inactive and RORg inh inactive.
